Measured values from paper PMC4336329 (PLoS ONE, 2015).
Among all 310,000 compounds or so, about 14,000 (4.5%) showed an effect of 50% or more. Effects have a minus sign here. The entries come from a sample that favours strong results as a whole.

Each molecule was assayed against human ether-à-go-go-related gene (hERG) potassium channel (human, UniProt Q12809) (assay: primary screen, population patch clamp on CHO cells stably expressing hERG; higher = less effect of the substance).
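Note: peak tail current of the secondary pulse compared with the same well before compound.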

Chain of human ether-à-go-go-related gene (hERG) potassium channel (Q12809 whole entry, looked up): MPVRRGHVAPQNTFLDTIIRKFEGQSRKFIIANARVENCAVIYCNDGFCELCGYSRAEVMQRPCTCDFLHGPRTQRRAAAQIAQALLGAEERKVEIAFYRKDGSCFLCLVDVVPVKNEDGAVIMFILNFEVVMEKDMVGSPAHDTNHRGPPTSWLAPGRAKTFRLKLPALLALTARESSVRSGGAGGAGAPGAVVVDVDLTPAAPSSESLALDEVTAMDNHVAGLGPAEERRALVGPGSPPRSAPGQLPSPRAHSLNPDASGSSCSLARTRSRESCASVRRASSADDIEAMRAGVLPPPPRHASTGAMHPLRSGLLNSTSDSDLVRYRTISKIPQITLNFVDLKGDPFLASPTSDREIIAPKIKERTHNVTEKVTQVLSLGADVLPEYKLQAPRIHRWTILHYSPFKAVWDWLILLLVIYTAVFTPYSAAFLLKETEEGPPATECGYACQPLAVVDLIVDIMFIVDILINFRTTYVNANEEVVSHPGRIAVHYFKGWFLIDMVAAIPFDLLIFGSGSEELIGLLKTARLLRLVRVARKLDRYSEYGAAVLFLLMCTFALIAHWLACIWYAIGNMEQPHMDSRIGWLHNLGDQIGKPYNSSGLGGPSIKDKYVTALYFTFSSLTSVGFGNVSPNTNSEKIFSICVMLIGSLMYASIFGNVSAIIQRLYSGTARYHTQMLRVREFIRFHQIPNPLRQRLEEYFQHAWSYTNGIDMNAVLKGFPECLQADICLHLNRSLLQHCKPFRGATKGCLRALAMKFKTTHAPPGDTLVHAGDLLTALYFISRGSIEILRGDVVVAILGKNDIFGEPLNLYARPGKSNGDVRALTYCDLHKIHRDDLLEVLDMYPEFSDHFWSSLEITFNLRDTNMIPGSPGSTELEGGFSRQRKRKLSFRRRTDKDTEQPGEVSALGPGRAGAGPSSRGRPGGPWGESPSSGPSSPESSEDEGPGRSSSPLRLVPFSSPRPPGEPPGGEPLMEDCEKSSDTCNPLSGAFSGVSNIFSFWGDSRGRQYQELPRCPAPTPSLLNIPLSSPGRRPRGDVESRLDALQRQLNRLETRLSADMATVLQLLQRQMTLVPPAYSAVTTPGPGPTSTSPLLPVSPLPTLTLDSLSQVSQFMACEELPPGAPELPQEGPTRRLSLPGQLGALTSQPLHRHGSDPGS

| Structure (SMILES) | hERG current change (%, negative = inhibition) at 10uM [%] |
| --- | --- |
| Cc1ccnc(SCCn2c(N3CCN(c4ccccc4)CC3)nc3c2c(=O)[nH]c(=O)n3C)n1 | -17.3 |
| COc1cccc(NC(=O)CCc2nnc3ccc(N4CCN(c5cccc(OC)c5)CC4)nn23)c1 | 13.6 |
| Fc1ccc(CNCCc2ccc3c(c2)OCO3)cc1 | -3.52 |
| O=C(NCc1ccccc1)/C(=C\c1ccc([N+](=O)[O-])cc1)NC(=O)c1ccco1 | -60.9 |
| O=C(c1cc(COc2ccc(F)cc2Cl)on1)N1CCSCC1 | -4.58 |
| O=C(c1ccc(CS(=O)Cc2ccc(Cl)cc2)o1)N1CCN(c2ccccc2)CC1 (centres unmarked) | -51.8 |
| O=C(c1cc2ccccc2oc1=O)N(Cc1cccs1)Cc1cccs1 | -14.4 |
| CN1CCN(c2ccc(C(=O)c3ccc(Br)cc3)cc2[N+](=O)[O-])CC1 | -72.1 |
| CCCC(=O)Nc1ccc(C(=O)NCc2ccccn2)cc1 | 14.2 |
| C=CCN1C(=O)C2C(C(=O)NC3CCCC3)C3C=CC2(O3)C1C(=O)NC1CCCC1 (centres unmarked) | 19 |
| Cc1cccc(C)c1Nc1c(-c2ccc(N3CCOCC3)cc2)nc2ncccn12 | -19 |
| CCOc1ccc(S(=O)(=O)n2ccc(C)n2)cc1 | 10.9 |
| CN(CC(O)COCc1ccc2c(c1)OCO2)C1CCCCC1.Cl (centres unmarked) | -20.6 |
| Cc1nn(Cc2ccccc2)c(C)c1NC(=O)Cn1nc([N+](=O)[O-])c(Cl)c1C | -10.4 |
| CC(=O)N1CSCC1C(=O)NNS(=O)(=O)c1cccc(C(F)(F)F)c1 (centres unmarked) | 8.58 |
| CCOC(=O)c1c(C)n(-c2ccccc2)c2ccc(OCCN(C)C)cc12 | -10.6 |
| O=C(CN1CCN(c2ccccc2)CC1)NCc1ccc(F)cc1 | -11 |
| O=C(c1ccco1)N1CCC(c2nc(-c3ccccc3Cl)no2)CC1 | -11.5 |
| COc1cccc(N2CCN(C(=O)NC3CCCCC3)CC2)c1 | 2.57 |
| CCOC(=O)C1(CCOC)CCN(C(C)CCc2ccc(OC)cc2)CC1 (centres unmarked) | -71.1 |
| O=C(NCCc1c[nH]c2ccccc12)c1c(Cl)nc2sccn12 | 15.4 |
| O=C(CN1CCN(c2ccc(F)cc2)CC1)Nc1ccc2c(c1)OCCO2 | 4 |
| COc1ccc(NCc2nnc(SCC(=O)Nc3nc(-c4ccccc4)cs3)n2-c2ccccc2)cc1 | 13 |
